High-throughput results from PubChem.
Sampled rows, rich in hits. Any-hit rate of the full collection: about 12%.
Sfp inh = Sfp phosphopantetheinyl transferase inhibition; Biochemical Sfp PPTase activity, qHTS; Potency, µM, usual class: inhibitors; 310,000 compounds, 3.5% hits; AID 1490;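 also: the enzyme is Sfp with the accession as filed and its product quenches rhodamine fluorescence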
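Step 1, compound plus 15 nM Sfp-PPTase, 15 min, room temperature. Step 2, add rhodamine-CoA (5 uM) and BHQ-2-YbbR (12.5 uM). Step 3, read 525/598 nm fluorescence at 0 and 30 min.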
BAZ2B inh = inhibitors of human BAZ2B bromodomain. Q9UIF8. AlphaScreen BAZ2B-H3K14Ac peptide displacement. Potency, µM (titrated, usually from 114 µM), most hits filed as inhibitors. 360,000 compounds, 4.4% hits. AID 504333; also: nearly all actives have a fitted effect of over 60% in size
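Multi-concentration screen (max 110 uM) measuring displacement of acetylated histone H3 peptide from BAZ2B by AlphaScreen, using 50 nM protein, 50 nM peptide and 10 ug/mL streptavidin donor plus Ni-chelate acceptor beads.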
HP1b binding inh = blocks HP1-beta chromodomain binding to methylated histone tails; AlphaScreen HP1-beta / biotin-H3K9me3 peptide binding; 390,000 compounds, 0.56% hits; Potency, µM (top dose mostly 114 µM), hits mostly inhibitors; also: nearly all actives have a fitted effect of over 70% in size
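HP1-beta protein (50 nM final) preincubated 30 min at room temperature with biotinylated H3(1-18)K9me3 peptide (50 nM) in PBS pH 7.4, 0.01% Tween-20, then compound added for 30 min. AlphaScreen streptavidin donor/nickel chelate acceptor beads (10 ug/mL final), 30 min dark, luminescence read.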
PLK1 PBD block = inhibitors of human PLK1 polo-box domain binding; P53350; Plk1 PBD binding of FITC phosphopeptide, fluorescence polarization; Potency, µM, actives largely listed as inhibitors; 360,000 compounds, 2.8% hits; AID 720504; also: series mostly up to about 57 µM; nearly all actives have a fitted effect of over 65% in size
Target sequence (P53350 whole entry, looked up, the tested form may be a part): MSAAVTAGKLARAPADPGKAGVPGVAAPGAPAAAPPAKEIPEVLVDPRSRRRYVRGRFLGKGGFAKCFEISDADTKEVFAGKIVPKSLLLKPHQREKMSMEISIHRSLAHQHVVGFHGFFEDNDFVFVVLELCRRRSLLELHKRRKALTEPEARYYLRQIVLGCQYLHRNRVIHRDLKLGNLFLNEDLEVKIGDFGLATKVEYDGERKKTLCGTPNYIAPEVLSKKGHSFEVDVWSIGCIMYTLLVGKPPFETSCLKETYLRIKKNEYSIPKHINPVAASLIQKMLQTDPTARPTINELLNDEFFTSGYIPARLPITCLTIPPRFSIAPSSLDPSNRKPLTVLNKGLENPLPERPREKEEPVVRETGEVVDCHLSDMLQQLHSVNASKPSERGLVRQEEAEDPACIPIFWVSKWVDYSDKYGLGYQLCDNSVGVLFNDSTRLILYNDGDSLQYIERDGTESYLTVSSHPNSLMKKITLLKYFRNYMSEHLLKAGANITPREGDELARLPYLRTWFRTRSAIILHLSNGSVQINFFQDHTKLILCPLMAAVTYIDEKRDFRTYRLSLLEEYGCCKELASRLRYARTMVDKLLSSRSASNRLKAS
G9a block = blocks human histone lysine methyltransferase G9a; Q96KQ7; 350,000 compounds, 8.8% hits; Potency, µM (titrated, usually from 102 µM), most hits filed as inhibitors; G9a H3K9 monomethylation, AlphaScreen, 2 h; also: nearly all actives have a fitted effect of over 75% in size
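Chemiluminescent proximity detection of H3K9 monomethylation, read after 10 min bead incubation in the dark. Reaction: 20 nM G9a, 500 nM biotin-H3K9 peptide, 20 uM SAM cofactor, 2 h, room temperature, following 15 min enzyme-compound preincubation.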
JMJD2A Tudor inh = JMJD2A Tudor domain (human) inhibition | 390,000 compounds, 4.4% hits | AlphaScreen JMJD2A-Tudor / H3K4me3 peptide binding | Potency, µM (titrated, usually from 114 µM), hits mostly inhibitors | AID 504339 | O75164; also: nearly all actives have a fitted effect of over 50% in size
Hits are given with their value; – = inactive; ? = inconclusive; · = not tested or not shown; ! = not active in a repeat; [ ] = another dose, or the depositor's remark. Calls follow the shape of the dose curve; as a rule, active = well fitted curve in the direction sought with a large enough effect; inconclusive = small, poorly fitted or top-dose-only effect, or another doubt; inactive = no such curve, though single readings can be large; an effect the other way counts as inactive or inconclusive.

SMILES | Sfp inh | BAZ2B inh | HP1b binding inh | PLK1 PBD block | G9a block | JMJD2A Tudor inh
CC1CCCC(C)N1/N=C/c1cccc(Br)c1 (stereo not given) | – | ? | – | – | – | –
Cc1ccc(C(=O)NCC(c2ccc3c(c2)OCO3)N2CCOCC2)cc1C (stereo not given) | · | – | – | · | – | –
CCCOc1ccc2c3c(c(=O)oc2c1)CCCC3 | – | – | – | 7.52µM | – | –[11.4 µM]
O=C(Cc1cccs1)N1CCN(c2nc(-c3ccc(Cl)cc3)cs2)CC1 | – | – | – | – | 71µM | –
N=c1n(CCN2CCCCC2)c2ccccc2n1CC(=O)c1cccs1 | – | – | – | – | · | –
NC(=S)NNc1cccc(Cl)c1 | 39.8µM | – | – | ? | 8.91µM | ?
Nc1ccc(S(=O)(=O)N2CCN(S(=O)(=O)c3c(F)cccc3F)CC2)cc1 | · | · | · | · | · | 89µM
Cc1nc(N=Nc2cc(S(=O)(=O)O)ccc2S(=O)(=O)O)c(COP(=O)(O)O)c(C=O)c1O | – | · | · | · | · | ·
Cc1cc(/C=C2\SC(=O)N(C)C2=O)c(C)n1-c1ccc(S(N)(=O)=O)cc1 | – | – | – | – | 45µM | –
COc1ccc(CC(=O)N2CCN(C(=O)Cc3ccc(OC)c(OC)c3)CC2)cc1OC | · | · | · | – | · | ·
CN(C)CCCN(C(=O)c1sc2ccccc2c1Cl)c1nc2c(F)cccc2s1 | 50µM | – | – | – | 25µM | ?
CCOc1ccc(S(=O)(=O)c2cc3cccc(OCC)c3oc2=O)cc1 | · | – | – | · | – | –
CC(C)(C)C1CCC(OCC(O)CN2CCN(c3ccccn3)CC2)CC1 (stereo not given) | – | ? | – | – | 32µM | ?
CC1(C)CC1C(=O)N/C(=C/CCCCSCC(N)C(=O)O)C(=O)O (stereo not given) | – | · | · | · | –[12.7 µM] | ·
Cc1ccc(OCCNC(=O)c2ccccc2OCc2c(C)noc2C)cc1 | · | – | – | – | –[12.7 µM] | –
CN1CCN(CCOc2ccc(-c3ccccc3)cc2)CC1 | – | ? | – | – | 50µM | –
CC1=NN(c2ccc([N+](=O)[O-])cc2)C(=O)/C1=C\N(C)C | – | ? | – | – | 10µM | –
CCC(C)C(=O)OC1C2CC3=C4CC(=O)OC(c5ccoc5)[C@]4(C)CCC3[C@@](C)(C2=O)C(CC(=O)OC)C1(C)C (stereo not given in full) | – | · | · | · | –[2.33 µM] | ·
CCCC(=O)C1=C(N(C)c2ccccc2)CC(C)(C)CC1=O | – | – | – | – | – | –
CC(NC(=O)c1cc(S(=O)(=O)N(C)C)ccc1Cl)c1ccc(-n2ccnc2)cc1 (stereo not given) | – | – | – | – | – | –
COc1ccc(-c2nc(CSCC(=O)N3CCC(C(N)=O)CC3)c(C)o2)cc1OC | – | – | – | – | 45µM | –
CCOC(=O)c1c(NC(=O)CSc2ncccn2)sc2c1CCN(Cc1ccccc1)C2 | – | ? | – | 23.8µM | ? | 22.4µM
CC(C)(C)NC(=O)C(c1cccs1)N(C(=O)c1csnn1)c1cccc(F)c1 (stereo not given) | – | ? | – | – | · | –
CCOc1cc(N2CCOCC2)c(OCC)cc1NC(=O)COC(=O)CCOc1ccc(C(C)(C)C)cc1 | · | 35µM | ? | – | –[0.501 µM] | 20µM
COc1ccc(NC(=O)c2ccc(Cc3ccc(C)cc3)o2)cc1 | – | – | – | – | ? | –
SMILES | Sfp inh | BAZ2B inh | HP1b binding inh | PLK1 PBD block | G9a block | JMJD2A Tudor inh
CCOc1ccc(CCNC(=O)c2ccc(-c3nc(CSc4ccccc4)c(C)o3)cc2)cc1 | · | – | – | · | – | –
OC(COc1cccc2ccccc12)CN1CCN(c2ccc(Cl)cc2)CC1 (stereo not given) | – | ? | – | – | 45µM | ?
CCOC(=O)Cn1c2[n+](c3ccccc31)CC(O)CS2 (stereo not given) | – | ? | – | – | ? | 45µM
COc1ccc(CNC(=O)CCNS(=O)(=O)c2cc(Br)cnc2N)cc1 | – | – | – | 3.36µM | – | ?
COc1cc(NC(=O)N2c3ccccc3Sc3ccccc32)cc(OC)c1 | · | – | – | · | – | –
Nc1nc(Cl)nc2ccc(Br)cc12 | – | – | – | 16.8µM | – | –
CN(Cc1ccco1)C(=O)c1c[nH]c2ccc(S(=O)(=O)Nc3ccc4c(c3)OCCO4)cc2c1=O | – | ? | – | – | 89µM | –
C=CCN1C(=S)CC(c2ccccc2)=Nc2ccccc21 | – | – | – | – | · | –
NC(=O)CSc1nnc2ccc(-c3ccc(F)cc3)nn12 | – | – | – | 15µM | – | –[11.4 µM]
COc1ccc(S(=O)(=O)N2CCCCCC2)cc1C(=O)N(C)Cc1ccc(OC)c(OC)c1OC | · | – | – | – | – | –
COc1ccc(/C=C2\SC(=O)NC2=S)cc1OC | 25µM | 40µM | ? | 27µM | 6.3µM | 79µM
COCCn1c(=O)c(-c2ccc(F)cc2)nc2cnc(Oc3ccc(OC)cc3)nc21 | – | · | · | · | –[12.7 µM] | ·
Cc1cc(Br)ccc1NC(=O)CN1C(=O)C2CC=CCC2C1=O (stereo not given) | · | – | – | – | 0.79µM | ?
CC1CCN(S(=O)(=O)c2ccc(C(=O)N3CCOCC3)cc2)CC1 | – | – | – | – | – | –
O=C(COC(=O)/C=C/c1ccccc1Cl)NCc1ccco1 | – | 50µM | – | – | ? | –
O=C(O)CCC(=O)Nc1ccccc1Oc1ccccc1 | – | – | – | 26.7µM | – | 20µM
COc1ccc(C2=NOC(C(=O)NCc3ccccc3)C2)cc1 (stereo not given) | – | – | – | 27µM | · | ?
COc1cc(CNCc2ccccn2)ccc1OCC(=O)NC(C)(C)C | – | 50.1µM | – | – | – | ?
O=C(NCCc1nc2ccccc2[nH]1)/C(=C/c1ccco1)NC(=O)c1ccccc1Br | ? | – | – | – | ? | –
O=C(CNCc1ccccc1Cl)Nc1ccc2c(c1)OCCO2 | – | 56µM | ? | – | · | 28µM
CN1CCN(c2nc(-c3ccc(N(C)C)cc3)nc3ccccc23)CC1 | 50µM | · | · | · | · | ·
CC(C)c1ccc(CN2CCSCC2)cc1 | – | ? | ? | – | · | 2.8µM
Cc1cccc(CNC(=O)c2ccc(Cn3c(SCc4cccc(F)c4)nc4cccnc43)cc2)c1 | · | 11µM | ? | · | 3.2µM | 4.5µM
COc1ccc(-n2c(CN3CCN(Cc4ccccc4)CC3)nc3ccc([N+](=O)[O-])cc3c2=O)c(OC)c1 | – | ? | – | – | – | –[11.4 µM]
COc1ccc(CNC(=O)CCCN2C(=O)CSc3c2c(C)nn3-c2ccccc2)c(OC)c1 | · | – | – | · | – | –
C[C@@H](NC(=O)[C@@H]1Cc2ccccc2CN1C(=O)OC(C)(C)C)C(=O)NC1CCCC1 | – | – | – | 30µM | – | –
Cc1coc2c(C)c3oc(=O)c(CCC(=O)N[C@@H](C)C(=O)N[C@@H](Cc4ccccc4)C(=O)O)c(C)c3cc12 | – | ? | – | – | · | 89µM
COc1ccc(CCNC(=O)CSc2nnnn2-c2ccc(OC)c(OC)c2)cc1OC | – | – | – | 13µM | – | ?
CCOC(=O)c1cc(C)nc(SC)c1C#N | 79.4µM | – | – | – | 50.1µM | –
O=C(NCC(c1cccs1)N1CCOCC1)c1ccccc1NS(=O)(=O)c1ccc(Cl)cc1 (stereo not given) | – | – | – | – | 71µM | –
